The panel holds about 83,000 compounds, 20% with a hit somewhere; the sample as a whole holds those more often.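 Growth was measured after 48 h exposure to one concentration of compound in 96-well plates. Values under 10 count as active.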 The source made the active and inactive calls.
What was measured:
Test in all cases: NCI-60 one-dose screen, 48 h (100 = growth as untreated, 0 = no growth, -100 = all killed)
[1] = system: HCT-15 colon; conditions: 10 µM unless noted
[2] = system: HT29 colon; conditions: 10 µM unless noted
[3] = system: SNB-75 CNS; conditions: 10 µM unless noted
[4] = system: SNB-19 CNS; conditions: 10 µM unless noted
[5] = system: U251 CNS; conditions: 10 µM unless noted
[6] = system: PC-3 prostate; conditions: 10 µM unless noted
[7] = system: SK-MEL-5 melanoma; conditions: 10 µM unless noted
[8] = system: LOX IMVI melanoma; conditions: 10 µM unless noted
[9] = system: SK-MEL-28 melanoma; conditions: 10 µM unless noted
[10] = system: EKVX NSCLC; conditions: 10 µM unless noted
[11] = system: SN12C renal; conditions: 10 µM unless noted
[12] = system: UO-31 renal; conditions: 10 µM unless noted
[13] = system: TK-10 renal; conditions: 10 µM unless noted
[14] = system: ACHN renal; conditions: 10 µM unless noted
[15] = system: CAKI-1 renal; conditions: 10 µM unless noted
[16] = system: A498 renal; conditions: 10 µM unless noted
[17] = system: CCRF-CEM leukemia; conditions: 10 µM unless noted
[18] = system: MOLT-4 leukemia; conditions: 10 µM unless noted
[19] = system: UACC-62 melanoma; conditions: 10 µM unless noted
[20] = system: SK-MEL-2 melanoma; conditions: 10 µM

Measured: growth

Cc1cn(-c2cc(NC(=O)c3ccc(C)c(Nc4nccc(-c5cccnc5)n4)c3)cc(C(F)(F)F)c2)cn1
inactive: [1] 22.8% | [2] 17.4% | [3] 55.7% | [4] 69.9% | [5] 37.5% | [6] 26% | [8] 44.1% | [10] 69.6% | [11] 66.9% | [13] 75.1% | [14] 55.8% | [15] 50.6% | [16] 82.2% | [17] 36.2% | [18] 42.9%
active: [7] -22.5% | [9] -27.1% | [12] -3.45%

O=C1C=CC2(NN=C(c3ccccc3)N2c2cccc(Cl)c2)C(Cl)=C1 (centres undefined)
inactive: [1] 79.6% | [2] 87.8% | [3] 82% | [4] 94.3% | [6] 58.3% | [7] 91.8% | [19] 44.3% | [8] 71.2% | [9] 111% | [10] 67.5% | [11] 84.4% | [12] 51.5% | [13] 100% | [14] 63.7% | [15] 79.8% | [16] 83.4% | [17] 41.6% | [18] 39.2%

Cn1ncc(Cl)c1-c1cc(C(=O)N[C@H](CN)Cc2cccc(F)c2)sc1Cl
active: [2] 0.334% | [3] -46.2% | [4] 9.05% | [6] 9.61% | [7] -96.1% | [19] -19.5% | [8] -51.9% | [9] -72.7% | [12] -10.1% | [13] 8.77% | [16] -61.2% | [17] 6.1% | [18] -14.5%
inactive: [1] 16.9% | [10] 38.5% | [11] 29.5% | [14] 18.7% | [15] 11%

CNC(=O)c1nn(C)c2c1C(C)(C)Cc1cnc(Nc3ccc(N4CCN(C)CC4)cc3)nc1-2
active: [1] 3.12% | [2] -16.2% | [3] -20.6% | [6] 7.92% | [7] 7.31% | [19] -9.49% | [8] 5.27% | [10] 5.74% | [12] -8.73% | [13] -12.5% | [15] 7.68% | [16] -61.6% | [18] 2.29%
inactive: [4] 12.3% | [9] 16.2% | [11] 11.3% | [17] 10.4%

COc1ccc(-c2ccc3ncc4c(c3c2)n(-c2ccc(N3CCNCC3)c(C(F)(F)F)c2)c(=O)n4C)cn1
active: [1] -78.6% | [2] -78.2% | [3] -95.1% | [4] -74.2% | [6] -84.1% | [7] -92.4% | [19] -74.7% | [8] -82% | [9] -76.6% | [10] -77.1% | [11] -80.7% | [12] -90.9% | [13] -90.2% | [14] -97.5% | [15] -94.8% | [16] -79.2% | [17] -47.1% | [18] -50.8%

Cc1cc(NCC(=O)Nc2ccc(-c3nc4ccccc4s3)cc2)no1
active: [8] -42.7%
inactive: [1] 90.7% | [2] 105% | [3] 111% | [4] 96.5% | [5] 88.1% | [6] 96.6% | [7] 87.7% | [9] 110% | [10] 108% | [12] 77% | [13] 92.1% | [14] 111% | [15] 104% | [16] 89.7% | [17] 53.7% | [18] 46.7%

Cc1nn(-c2nc3ccccc3[nH]2)c2c1C(c1ccc(O)cc1)CC(=O)N2 (centres undefined)
active: [18] -14.4%
inactive: [1] 70.6% | [2] 83.9% | [3] 27.8% | [4] 84.1% | [6] 77.7% | [7] 85.3% | [19] 84.9% | [8] 85.2% | [9] 80.4% | [20] 51% | [10] 109% | [11] 101% | [12] 69.3% | [13] 86.9% | [14] 97% | [15] 89.9% | [17] 17.7%

CCc1nc2cc(F)c(/C=C/C(=O)NO)cc2c(=O)n1CCc1ccccc1
active: [7] 4.25% | [19] -21.7% | [8] -33.9% | [20] 9.96% | [12] -15% | [13] 1.94% | [14] 3.69% | [15] 0.745% | [16] -14.1% | [17] 3.07% | [18] 3.34%
inactive: [1] 24.4% | [2] 13.2% | [3] 34.8% | [4] 30.2% | [6] 22.6% | [9] 19.4% | [10] 25.7% | [11] 13.6%

CCOC(=O)C1=C(C)N=C2Sc3cc(OC(F)(F)F)ccc3N2[C@H]1c1ccccn1
inactive: [1] 13.7% | [2] 39.2% | [3] 63.4% | [4] 37.9% | [6] 50.9% | [7] 38.5% | [19] 28.3% | [8] 32.9% | [9] 42.4% | [20] 43.6% | [10] 26.8% | [11] 47.4% | [12] 33.1% | [13] 51.1% | [14] 32.8% | [15] 27.9% | [17] 43.3% | [18] 29.5%

O=S1(=O)OC(c2cc(Cl)c(O)c(Br)c2)(c2cc(Cl)c(O)c(Br)c2)c2ccccc21
inactive: [1] 105% | [2] 102% | [3] 83.4% | [4] 102% | [6] 84.3% | [7] 107% | [19] 97.1% | [8] 96.5% | [9] 118% | [10] 110% | [11] 90.6% | [12] 76.5% | [13] 93% | [14] 103% | [15] 107% | [16] 86.5% | [17] 93.6% | [18] 92.4%

C[C@H](NC(=O)c1c(N)nn2cccnc12)c1cc2cccc(C#Cc3cnn(C)c3)c2c(=O)n1-c1ccccc1
inactive: [1] 10.6% | [4] 39.3% | [5] 16.7% | [6] 18.9% | [7] 44% | [9] 45.5% | [10] 33.9% | [11] 40.6% | [12] 10.6% | [15] 21.3% | [17] 13.8%
active: [2] 2.38% | [3] -6.15% | [8] 7.86% | [13] -9.96% | [16] -24.3% | [18] -4.98%

C[C@@H](Oc1cc(-n2cnc3ccc(CN4CCN(C)CC4)cc32)sc1C(N)=O)c1ccccc1C(F)(F)F
active: [1] 6.53% | [2] 4.62% | [3] -5.55% | [7] 4.6% | [8] 4.53% | [16] -23% | [17] 6.03% | [18] -7.58%
inactive: [4] 26.1% | [6] 32.9% | [19] 51.1% | [9] 38% | [10] 38.9% | [11] 15.6% | [13] 52.2% | [14] 31.1% | [15] 28.3%

Cc1cc(C(=O)Nc2cc(Oc3ccc4nc(NC(=O)C5CC5)cn4n3)ccc2C)n(C)n1
active: [2] 4.61% | [3] 7.99% | [19] -16.9% | [8] -20.1% | [9] 0.461% | [16] -39.2%
inactive: [1] 44.1% | [4] 33.5% | [6] 49.8% | [7] 23.6% | [10] 58.8% | [11] 37.8% | [12] 14.4% | [13] 27.4% | [14] 37.3% | [15] 23.8% | [17] 29.9% | [18] 32.6%

Cc1nc2ccc(-n3ncc(C(=O)c4cc5ccccc5[nH]4)c3N)cc2[nH]1
inactive: [1] 30.9% | [2] 23.1% | [3] 39.9% | [4] 48.2% | [6] 41.1% | [7] 32.8% | [19] 43.5% | [8] 14.8% | [9] 69.7% | [10] 63.9% | [12] 48.9% | [13] 71.3% | [14] 49.8% | [15] 62.2% | [17] 43.8% | [18] 25.1%
active: [16] 8.03%

Cn1ccnc1C(=O)/C=C/c1ccc(CC(=O)Nc2ccc(S(F)(F)(F)(F)F)cc2)cc1
inactive: [7] 33.2% | [9] 38.2%
active: [1] 1.2% | [2] -36% | [3] 3.35% | [4] -39.9% | [6] -32.7% | [19] -2.41% | [8] -78.7% | [10] -27.4% | [11] -11.8% | [12] -90.5% | [13] 5.88% | [14] -21.6% | [15] -31.4% | [17] 8.93% | [18] -10.5%

C[C@@H]1COCCN1c1cc(C2([S@](C)(=N)=O)CC2)nc(-c2ccnc3[nH]ccc23)n1
inactive: [1] 31.7% | [2] 13.4% | [3] 31.1% | [4] 28% | [6] 50.7% | [7] 21.4% | [19] 23.7% | [9] 70.7% | [10] 54.2% | [11] 41% | [12] 13.2% | [13] 42.9% | [15] 28.9%
active: [8] 2.37% | [14] 7.85% | [17] 7.78% | [18] 7.26%

CNC(=O)c1cccc2cc(Oc3ccnc4cc(OCC5(N)CC5)c(OC)cc34)ccc12
inactive: [1] 57.8% | [2] 34.6% | [3] 26.7% | [4] 67.6% | [6] 66.9% | [7] 76.5% | [19] 82.2% | [8] 46.3% | [9] 87% | [10] 84.1% | [11] 52.7% | [12] 37.6% | [13] 63.9% | [14] 30.9% | [15] 38.2% | [16] 57.1% | [17] 44.4% | [18] 30.6%

C/C(=N\NC(=O)Cn1c(-c2ccc(S(C)(=O)=O)cc2)nc2ccccc21)c1ccc(Cl)cc1
inactive: [1] 87.8% | [2] 98.3% | [3] 81.1% | [4] 93.4% | [6] 52.2% | [7] 91.7% | [19] 84.7% | [8] 100% | [9] 113% | [10] 101% | [11] 97.4% | [13] 109% | [14] 93.6% | [15] 91.9% | [16] 104% | [17] 77% | [18] 79.7%

O=C(c1ccc(/C=C/c2n[nH]c3ccccc23)cc1)N1CCNCC1
active: [3] 0.841% | [8] 5.66% | [12] -7.82%
inactive: [1] 40.3% | [2] 13.5% | [4] 68.7% | [6] 38.3% | [7] 53.1% | [19] 48.7% | [9] 46.2% | [10] 71% | [11] 22.5% | [13] 53% | [14] 36.5% | [15] 11.7% | [17] 53.2% | [18] 19.9%
